Results taken from PubChem BioAssay (Tox21).
Records with an inconclusive call do not appear. Calls of active or inactive are those of the source. Unless noted, calls come from the whole dose curve; as a rule, active = well fitted curve in the direction sought with a large enough effect in the repeat runs; inconclusive = weak or mixed curves; inactive = no such curve, though single readings can be large; an effect the other way counts as inactive or inconclusive.

Experiments:
[1] = qHTS assay to identify aromatase inhibitors - cell viability counter screen (AID 743084);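 note: cells stimulated with testosterone during compound exposure; nearly all actives have a fitted effect of over 55% in size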
[2] = target: Aryl hydrocarbon receptor (Homo sapiens) (UniProt P35869); test: qHTS assay to identify small molecule that activate the aryl hydrocarbon receptor (AhR) signaling pathway (AID 743085);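 note: HG2L7.5c1 human HepG2 liver cells with stably integrated DRE-driven firefly reporter; series mostly up to about 70 µM; nearly all actives have a fitted effect of over 15% in size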
In short: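 Luminescence (ONE-Glo) from a dioxin-responsive-element luciferase reporter in HG2L7.5c1 HepG2 cells after 24 hr compound exposure at 37C; viability measured by CellTiter-Fluor fluorescence beforehand.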

[3] = qHTS assay to identify small molecule that activate the aryl hydrocarbon receptor (AhR) signaling pathway - cell viability counter screen (AID 743086);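 note: HepG2 liver cells carrying the AhR DRE luciferase reporter; series mostly up to about 70 µM; nearly all actives have a fitted effect of over 45% in size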
In short: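 HepG2-AhR-luc (HG2L7.5c1) cells, 4000/well, treated 24 h at 37 C with compound; viability measured as CellTiter-Fluor fluorescence after 30 min in the same wells as the luciferase read.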

[4] = target: Peroxisome proliferator-activated receptor gamma (Homo sapiens) (UniProt P37231); test: qHTS assay to identify small molecule agonists of the peroxisome proliferator-activated receptor gamma (PPARg) signaling pathway (AID 743094; active = well fitted activation curve with a large enough effect in the signal ratio in the repeat runs, not every such curve was filed as active; the % refers to the signal ratio)
In short: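 Quantitative HTS agonist mode: stable HEK293H line with UAS-beta-lactamase reporter under PPARg control, 17 h compound exposure at 37C, fluorescence after 1 h FRET substrate loading at room temperature.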

[5] = target: Peroxisome proliferator-activated receptor gamma (Homo sapiens) (UniProt P37231); test: qHTS assay to identify small molecule antagonists of the peroxisome proliferator-activated receptor gamma (PPARg) signaling pathway (AID 743191; calls by dose curve; note: series mostly up to about 63 µM; nearly all actives have a fitted effect of over 30% in size)
In short: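 GeneBLAzer PPARg UAS-bla HEK293H cells, 5 h post-plating, exposed to compounds 17 h at 37C. LiveBLAzer B/G FRET substrate added for 1 h at room temperature; beta-lactamase reporter read by fluorescence intensity.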

[6] = qHTS assay to identify small molecule antagonists of the peroxisome proliferator-activated receptor gamma (PPARg) signaling pathway - cell viability counter screen (AID 743194); note: nearly all actives have a fitted effect of over 55% in size
In short: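 Cytotoxicity counter screen in PPARg-bla HEK293H cells, same wells as reporter assay. Compounds plus 50 nM rosiglitazone (final) for 17 h at 37 C, then viability read by CellTiter-Glo luminescence.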

[7] = qHTS assay for small molecule agonists of the antioxidant response element (ARE) signaling pathway (AID 743202; active = well fitted activation curve with a large enough effect in the signal ratio in the repeat runs, not every such curve was filed as active; the % refers to the signal ratio)
In short: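 Agonist mode reporter screen: HepG2 cells with ARE-controlled beta-lactamase are incubated with test compounds for 16 h at 37 C, and beta-lactamase activity is measured as fluorescence of cleaved B/G FRET substrate.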

[8] = qHTS assay for small molecule agonists of the antioxidant response element (ARE) signaling pathway - cell viability counter screen (AID 743203; calls by dose curve; note: nearly all actives have a fitted effect of over 55% in size)
In short: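 Seeded at 2,000 cells/well, ARE-bla HepG2 cells were incubated 5 hrs before compound addition. After 16 hrs of treatment at 37C with 5% CO2, CellTiter-Glo reagent was added and luminescence read 30 min later.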

[9] = qHTS assay for small molecule activators of the heat shock response signaling pathway - cell viability counter screen (AID 743209); note: nearly all actives have a fitted effect of over 50% in size
In short: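 First, HSE-bla HeLa cells were seeded at 1500 cells/well and kept overnight at 37 C. Next, compounds were pinned in and incubated 5 h. After the FRET substrate step, CellTiter-Glo was added and luminescence read 30 min later.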

[10] = qHTS assay for small molecule activators of the heat shock response signaling pathway (AID 743210; active = well fitted activation curve with a large enough effect in the signal ratio in the repeat runs, with a control signal flat, not every such curve was filed as active; the % refers to the signal ratio;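 note: HeLa cells with beta-lactamase reporter driven by heat shock elements; series mostly up to about 63 µM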)
In short: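 Quantitative high-throughput format using an engineered HeLa line in which heat shock response elements drive beta-lactamase; after 5 h with compound, cells received a B/G FRET substrate and fluorescence was read.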

[11] = qHTS assay to identify small molecule agonists of the peroxisome proliferator-activated receptor delta (PPARd) signaling pathway - cell viability counter screen (AID 743211); note: nearly all actives have a fitted effect of over 55% in size
In short: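 Viability was measured as CellTiter-Glo luminescence (30 min, room temperature) in the same wells as the beta-lactamase readout. GeneBLAzer PPARd UAS-bla HEK293H cells received compound after 5 h plating and were incubated 17 h at 37 C.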

[12] = qHTS assay to identify small molecule antagonists of the peroxisome proliferator-activated receptor delta (PPARd) signaling pathway - cell viability counter screen (AID 743213); note: nearly all actives have a fitted effect of over 50% in size
In short: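 PPARd-bla HEK293H cells (3000/well) got compound plus 300 nM L165041 agonist for 17 h at 37 C. Viability in the same wells came from CellTiter-Glo luminescence after 30 min at room temperature.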

[13] = qHTS assay to identify small molecule agonists of the farnesoid-X-receptor (FXR) signaling pathway - cell viability counter screen (AID 743218); note: nearly all actives have a fitted effect of over 45% in size
In short: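 Cytotoxicity counter-screen run in parallel, same wells: FXR-UAS-bla HEK 293T cells dosed 16 h at 37 C, viability read by CellTiter-Glo luminescence after 30 min at room temperature.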

[14] = qHTS assay to identify small molecule antagonists of the farnesoid-X-receptor (FXR) signaling pathway - cell viability counter screen (AID 743221; active = well fitted cell-killing curve with a large enough effect in the repeat runs, not every such curve was filed as active; note: nearly all actives have a fitted effect of over 50% in size)
In short: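 Cytotoxicity counter screen run in the FXR-bla reporter wells: HEK 293T cells exposed to compound with 50 uM (final) chenodeoxycholic acid for 16 h, 37 C, then viability measured by CellTiter-Glo luminescence after 30 min, room temperature.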

[15] = target: Peroxisome proliferator-activated receptor delta (Homo sapiens) (UniProt Q03181); test: qHTS assay to identify small molecule agonists of the peroxisome proliferator-activated receptor delta (PPARd) signaling pathway (AID 743212; calls by dose curve)
In short: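 Quantitative high-throughput agonist screen in a HEK293H beta-lactamase reporter line under UAS control. Compounds in DMSO, at 37 C. Fluorescence read after 2 h with FRET substrate at room temperature.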

[16] = target: Peroxisome proliferator-activated receptor delta (Homo sapiens) (UniProt Q03181); test: qHTS assay to identify small molecule antagonists of the peroxisome proliferator-activated receptor delta (PPARd) signaling pathway (AID 743215; active = well fitted inhibition curve with a large enough effect in the signal ratio in the repeat runs, not every such curve was filed as active; the % refers to the signal ratio;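 note: cells stimulated with agonist L165041 at 300 nM final during compound exposure; series mostly up to about 62 µM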)
In short: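 Inhibition of L165041-driven (300 nM final) PPARd signaling is scored in HEK293H UAS-bla cells. Exposure lasts 17 h at 37 C; beta-lactamase activity is then read by FRET substrate fluorescence after 2 h at room temperature.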

[17] = target: Bile acid receptor (Homo sapiens) (UniProt Q96RI1); test: qHTS assay to identify small molecule antagonists of the farnesoid-X-receptor (FXR) signaling pathway (AID 743217; active = well fitted inhibition curve with a large enough effect in the signal ratio in the repeat runs, not every such curve was filed as active; the % refers to the signal ratio)
In short: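 Antagonist mode against 50 uM (final) chenodeoxycholic acid stimulation in FXR-bla HEK 293T cells, 16 h at 37 °C. Inhibition detected as reduced beta-lactamase activity via LiveBLAzer B/G FRET fluorescence after 2 h at room temperature.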

[18] = target: Bile acid receptor (Homo sapiens) (UniProt Q96RI1); test: qHTS assay to identify small molecule agonists of the farnesoid-X-receptor (FXR) signaling pathway (AID 743220; active = well fitted activation curve with a large enough effect in the signal ratio in the repeat runs, not every such curve was filed as active; the % refers to the signal ratio)
In short: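 Beta-lactamase reporter under UAS control in GeneBLAzer FXR HEK 293T cells (5000/well) measured with LiveBLAzer FRET substrate after 2 h at room temperature. Compound exposure lasted 16 h at 37C.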

[19] = target: Vitamin D3 receptor (Homo sapiens) (UniProt P11473); test: qHTS assay to identify small molecule agonists of the vitamin D receptor (VDR) signaling pathway (AID 743222; calls by dose curve)
In short: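 Quantitative HTS agonist-mode screen: compounds in DMSO were pin-transferred onto VDR-bla cells and incubated 16 h at 37C, 5% CO2. Reporter activity was detected with LiveBLAzer B/G FRET substrate after 2 h at room temperature.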

[20] = target: Vitamin D3 receptor (Homo sapiens) (UniProt P11473); test: qHTS assay to identify small molecule antagonists of the vitamin D receptor (VDR) signaling pathway (AID 743223; active = well fitted inhibition curve with a large enough effect in the signal ratio in the repeat runs, not every such curve was filed as active; the % refers to the signal ratio)
In short: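 Antagonist mode: compound added to VDR-bla cells alongside agonist 1alpha,25-dihydroxyvitamin D3 (3 nM final), incubation 16 h at 37C. Read-out is LiveBLAzer FRET fluorescence, 2 h at room temperature.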
% is set by controls: 0 for no effect and ±100 for the full control effect.

Chain of Peroxisome proliferator-activated receptor delta (Homo sapiens) (Q03181 whole entry, looked up): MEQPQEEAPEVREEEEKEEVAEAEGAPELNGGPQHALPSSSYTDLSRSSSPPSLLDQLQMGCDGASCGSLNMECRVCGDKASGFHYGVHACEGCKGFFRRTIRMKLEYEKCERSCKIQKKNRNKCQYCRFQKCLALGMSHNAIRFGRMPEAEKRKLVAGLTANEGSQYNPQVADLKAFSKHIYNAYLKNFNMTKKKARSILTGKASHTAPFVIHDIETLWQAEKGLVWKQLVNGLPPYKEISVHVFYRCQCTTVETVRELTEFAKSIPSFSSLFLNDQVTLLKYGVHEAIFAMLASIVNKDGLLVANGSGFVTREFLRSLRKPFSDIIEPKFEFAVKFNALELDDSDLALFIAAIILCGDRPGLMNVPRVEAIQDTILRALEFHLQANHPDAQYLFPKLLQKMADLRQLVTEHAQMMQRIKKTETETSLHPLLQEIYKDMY
Chain of Vitamin D3 receptor (Homo sapiens) (P11473 whole entry, looked up): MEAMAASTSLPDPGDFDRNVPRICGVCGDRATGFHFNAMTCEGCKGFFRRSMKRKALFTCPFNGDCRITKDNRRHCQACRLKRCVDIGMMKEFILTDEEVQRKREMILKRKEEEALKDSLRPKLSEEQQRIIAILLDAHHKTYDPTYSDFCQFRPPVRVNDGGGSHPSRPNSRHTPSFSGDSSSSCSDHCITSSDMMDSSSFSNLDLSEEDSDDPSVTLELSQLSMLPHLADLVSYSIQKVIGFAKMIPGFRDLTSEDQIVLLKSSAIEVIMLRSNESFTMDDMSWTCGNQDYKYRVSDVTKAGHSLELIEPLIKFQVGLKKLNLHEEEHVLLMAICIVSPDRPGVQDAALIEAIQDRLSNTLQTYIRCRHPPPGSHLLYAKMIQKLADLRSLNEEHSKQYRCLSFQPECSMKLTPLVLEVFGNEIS
Chain of Aryl hydrocarbon receptor (Homo sapiens) (P35869 whole entry, looked up): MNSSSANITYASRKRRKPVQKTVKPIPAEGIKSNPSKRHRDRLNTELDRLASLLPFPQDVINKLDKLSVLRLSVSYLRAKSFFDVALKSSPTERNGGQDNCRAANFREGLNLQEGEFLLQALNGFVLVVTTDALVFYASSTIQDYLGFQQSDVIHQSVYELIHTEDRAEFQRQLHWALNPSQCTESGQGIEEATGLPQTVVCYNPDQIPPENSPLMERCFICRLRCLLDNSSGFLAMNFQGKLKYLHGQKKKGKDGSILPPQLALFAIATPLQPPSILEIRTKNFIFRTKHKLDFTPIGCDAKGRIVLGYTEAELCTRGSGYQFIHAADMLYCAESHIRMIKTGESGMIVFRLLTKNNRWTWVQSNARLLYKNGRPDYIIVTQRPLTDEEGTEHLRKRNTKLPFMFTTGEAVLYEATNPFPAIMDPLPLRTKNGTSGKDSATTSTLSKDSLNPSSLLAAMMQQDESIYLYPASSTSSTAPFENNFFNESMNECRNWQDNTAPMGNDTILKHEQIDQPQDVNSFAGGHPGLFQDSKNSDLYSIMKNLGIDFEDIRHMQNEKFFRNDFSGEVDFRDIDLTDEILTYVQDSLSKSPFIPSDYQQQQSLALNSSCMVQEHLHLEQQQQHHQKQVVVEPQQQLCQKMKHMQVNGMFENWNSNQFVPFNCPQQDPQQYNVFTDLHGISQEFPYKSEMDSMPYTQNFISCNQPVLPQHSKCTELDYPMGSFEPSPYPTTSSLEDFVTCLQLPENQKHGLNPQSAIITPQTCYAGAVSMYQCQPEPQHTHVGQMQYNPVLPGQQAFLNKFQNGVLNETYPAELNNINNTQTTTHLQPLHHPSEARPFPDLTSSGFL
Chain of Peroxisome proliferator-activated receptor gamma (Homo sapiens) (P37231 whole entry, looked up): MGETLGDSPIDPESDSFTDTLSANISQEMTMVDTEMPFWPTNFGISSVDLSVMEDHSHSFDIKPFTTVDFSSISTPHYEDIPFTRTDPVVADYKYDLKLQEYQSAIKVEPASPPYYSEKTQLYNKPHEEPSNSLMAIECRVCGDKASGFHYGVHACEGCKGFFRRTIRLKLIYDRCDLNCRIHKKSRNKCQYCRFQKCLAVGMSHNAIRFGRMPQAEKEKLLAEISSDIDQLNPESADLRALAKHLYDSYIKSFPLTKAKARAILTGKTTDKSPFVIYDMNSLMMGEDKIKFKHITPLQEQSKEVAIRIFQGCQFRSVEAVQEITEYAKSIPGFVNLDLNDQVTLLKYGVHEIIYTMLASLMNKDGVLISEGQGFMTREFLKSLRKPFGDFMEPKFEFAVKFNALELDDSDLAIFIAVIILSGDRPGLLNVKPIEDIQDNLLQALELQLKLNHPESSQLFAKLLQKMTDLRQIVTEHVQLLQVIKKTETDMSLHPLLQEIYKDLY
Chain of Bile acid receptor (Homo sapiens) (Q96RI1 whole entry, looked up): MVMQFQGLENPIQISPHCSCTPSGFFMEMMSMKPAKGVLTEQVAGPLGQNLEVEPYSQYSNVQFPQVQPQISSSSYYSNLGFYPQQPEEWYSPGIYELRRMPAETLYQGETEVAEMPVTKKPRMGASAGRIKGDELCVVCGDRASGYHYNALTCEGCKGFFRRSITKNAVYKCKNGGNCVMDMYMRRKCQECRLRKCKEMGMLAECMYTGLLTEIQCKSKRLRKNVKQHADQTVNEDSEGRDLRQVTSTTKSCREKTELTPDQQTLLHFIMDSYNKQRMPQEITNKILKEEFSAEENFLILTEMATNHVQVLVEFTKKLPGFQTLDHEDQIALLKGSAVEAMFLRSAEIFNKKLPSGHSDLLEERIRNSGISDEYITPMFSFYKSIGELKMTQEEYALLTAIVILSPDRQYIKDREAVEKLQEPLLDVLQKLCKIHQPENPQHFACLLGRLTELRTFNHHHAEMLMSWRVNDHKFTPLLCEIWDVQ

C[N+]1(CC2COC(c3ccccc3)(C3CCCCC3)O2)CCCCC1 (stereo unspecified)
inactive: Potency [1] | Potency [2] | Potency [3] | Potency [4] | Potency [5] | Potency [6] | Potency [7] | Potency [8] | Potency [9] | Potency [10] | Potency [11] | Potency [12] | Potency [13] | Potency [14]

Nc1cccc([N+](=O)[O-])c1
inactive: Potency [1] | Potency [2] | Potency [3] | Potency [4] | Potency [5] | Potency [6] | Potency [7] | Potency [8] | Potency [10] | Potency [11] | Potency [15] | Potency [12] | Potency [16] | Potency [17] | Potency [18] | Potency [14]

CC1OC(=O)C(C)OC1=O (stereo unspecified)
inactive: Potency [1] | Potency [2] | Potency [3] | Potency [4] | Potency [5] | Potency [6] | Potency [7] | Potency [8] | Potency [9] | Potency [10] | Potency [11] | Potency [15] | Potency [12] | Potency [16] | Potency [17] | Potency [13] | Potency [18] | Potency [14] | Potency [19] | outcome [20]

CCOC(=O)Cc1cccc2ccccc12
inactive: Potency [1] | Potency [2] | Potency [3] | Potency [4] | Potency [5] | Potency [6] | Potency [7] | Potency [8] | Potency [9] | Potency [11] | Potency [12] | Potency [13] | Potency [19] | outcome [20]

NC(N)=NCCC[C@H](N)C(=O)O
inactive: Potency [1] | Potency [2] | Potency [3] | Potency [4] | ratio activity, negative = inhibition [5] 0.163% [at 5.95 µM] | activity change, negative = cytotoxicity [6] 5.54% [at 5.95 µM] | activation [7] 0.601% [at 8.36 µM] | activity change, negative = cytotoxicity [9] 4.58% [at 5.95 µM] | activation [10] 0.502% [at 5.95 µM] | activity change, negative = cytotoxicity [11] 1.87% [at 5.95 µM] | viability change, negative = cytotoxic [12] 2.08% [at 6.26 µM] | ratio activity, negative = inhibition [16] -1.1% [at 6.26 µM] | viability change, negative = cytotoxic [13] -2.05% [at 5.95 µM] | activation [19] 9.36% [at 6.01 µM] | activity change, negative = inhibition [20] 2.1% [at 6.95 µM]

OCCNCc1ccccc1
inactive: Potency [1] | Potency [2] | Potency [3] | Potency [4] | Potency [5] | Potency [6] | Potency [7] | Potency [8] | Potency [9] | Potency [10] | Potency [11] | Potency [15] | Potency [12] | Potency [13] | Potency [14] | Potency [19]

CCCCC(CC)COC(=O)COc1ccc(Cl)cc1Cl (stereo unspecified)
inactive: Potency [1] | Potency [2] | Potency [3] | Potency [4] | Potency [5] | Potency [6] | Potency [7] | Potency [8] | Potency [9] | Potency [10] | Potency [12] | Potency [14] | Potency [19] | outcome [20]

CC(C)(COC(=O)c1ccccc1)COC(=O)c1ccccc1
inactive: Potency [1] | Potency [2] | Potency [3] | Potency [4] | Potency [5] | Potency [6] | Potency [7] | Potency [8] | Potency [9] | Potency [10] | Potency [11] | Potency [15] | Potency [12] | Potency [16] | Potency [13] | Potency [14] | Potency [19]
